Data on 40 molecules can be found in PubChem BioAssay AID2507 (National Center for Advancing Translational Sciences (NCATS), 2010).

Inconclusive results are not listed. Unmarked numbers belong to inactive results. Activity calls are given as the source filed them. The call rests on the fitted dose curve; in most records, active means well fitted inhibition curve with a large enough effect; inconclusive means small, poorly fitted or top-dose-only effect, or effect the other way; inactive means flat fitted curve, though single readings scatter.

A short description of this assay: Secondary Assay for General miRNAs Modulators and/or Inhibitors/Activators of miR-21: miR-30 Firefly Luciferase Assay. The settings on record: HeLa miR-30 FLuc reporter, luminescence, 48 h; series mostly up to 38.3 µM; activity change, negative = inhibition: at the top concentration. From the text:
MLSCN Grant: 1 R21 NS059478-01 Assay Provider: Qihong Huang, The Wistar Institute NCGC Assay Overview: MicroRNAs (miRNAs) are endogenously encoded small (~20-25 nucleotides), nonprotein-coding RNAs that are involved in post-transcriptional repression of target messenger RNAs (mRNAs) (Le and Hannon, 2004). Estimated to be involved in the regulation of 30% of all protein-coding mRNAs (Filipowicz et al., 2008), miRNAs play a significant role in many biological processes including cellular differentiation and tissue development (Ghildiyal and Zamore, 2009). […] Compounds active in the miR-21 FLuc assay were clustered using Leadscope and active chemical series were prioritized based on chemical properties, potential for medicinal chemistry optimization, and SAR. Within each chemical series, representative compounds were re-acquired to test for activity in a secondary assay based on the quality of their CRC, efficacy, and potency. The secondary assay to determine if compounds active in the miR-21 FLuc assay were potentially specific for miR-21 and were not general modulators of the miRNA pathway was another cell-based FLuc reporter gene assay, this time targeting miR-30. Compounds found active in both the miR-21 FLuc and miR-30 FLuc assays are not considered miR-21 specific compounds, and may be general miRNA modulators.
NCGC Assay Protocol Summary: Reagents: HeLa cells stably expressing firefly luciferase (FLuc) under the control of a CMV promoter (upstream) and a miR-30 binding sequence directly downstream of the gene. These cells also stably express miR-30. Control compounds used were compound C3 (provided by collaborator), N6-phenyladenosine (MP Biomedicals, 0215379625), and DMSO. Assay Summary: 6uL of HeLa miR-30-FLuc cells in assay buffer (DMEM, Invitrogen #21063-029; 10% FBS, HyClone #SH30071.03) were dispensed at 1000cells/well (1.7 x 10^5 cells/mL) into Greiner solid-white TC-treated 1536-well plates using a Multidrop Combi (Thermo Fisher Scientific). Plates were incubated for one hour at 37 degree Celsius, 95% humidity, 5% CO2. These assay plates were then treated with 23nL of compound or DMSO using a Kalypsys pin tool, which allows for delivery of a 24-point titration of each compound to the assay plate, with a final compound concentration ranging from approximately 40uM to 5pM. Assay plates were then incubated for 48 hours. After incubation, plates were allowed to come to RT for one hour prior to delivery of 3uL of 3X luciferase detection reagent. After a 15 minute incubation to allow for cell lysis, luciferase activity was measured using a ViewLux CCD imager (PerkinElmer), with an average exposure time of 2-12 seconds. Keywords: NIH Roadmap, MLPCN, MLSMR, qHTS, miR-21, miR-30, microRNA, firefly luciferase, FLuc.
Turning to `Clc1ccc(-n2ncc3c(NCc4ccccn4)ncnc32)cc1`, the Potency is 12.6 µM (active).

As to `c1ccc(CSc2nnc3ccc(-c4cccs4)nn23)nc1`, the Potency is 11.3 µM (active).

As for `O=C(COc1ccccc1F)Nc1ccc(-c2nc3ccccc3s2)cc1`, the Potency is 3.18 µM (active).

Regarding `O=S(=O)(c1ccc(F)cc1)n1ccc(-c2cnc(-c3ccccc3)s2)n1`, the Potency was 6.34 µM (active).

Regarding `O=C(CSc1nnc(-c2ccccn2)o1)Nc1cccc(Cl)c1`, the Potency was 1.13 µM (active).

For `O=C(CSc1nnc(-c2ccc(O)cc2)o1)Nc1ccccc1Br`, the Potency is 1.13 µM (active).

Take `CCC(=O)n1nc(-c2cccnc2)nc1NCc1ccc(F)cc1`: the “activity change, negative = inhibition” value is 29.6%.

Take `COc1ccc(NC(=O)CSc2nc(SC)ns2)c(OC)c1`: the Potency was 5.04 µM (active).

With `CCc1nonc1NC(=O)c1oc2ccccc2c1C`, the Potency was 12.6 µM (active).

Take `Cc1ccc(NC(=O)Cn2nnc(-c3nc(-c4ccc(Cl)cc4)no3)c2N)cc1C`: the “activity change, negative = inhibition” value is -16.2%.

Take `Cc1ccc(-n2nnc(-c3nc(-c4cccs4)no3)c2N)cc1C`: the Potency was 2.52 µM (active).

Consider `COCC(=O)Nc1c(C(=O)Nc2ccc3c(c2)OCCO3)oc2ccccc12`, for which the Potency is 0.634 µM (active).

As for `COc1ccc(NCc2cccn2-c2nnc(N3CCC(C)CC3)s2)c(OC)c1`, the Potency is 1.79 µM (active).

As to `COc1cc(-c2nc3cnccn3c2Nc2ccc(C(C)C)cc2)ccc1O`, the Potency was 2.25 µM (active).

For the molecule `COc1ccc(OCC(=O)Nc2ccc(-c3nc4cc(C)c(C)cc4o3)cc2)cc1`, the Potency was 0.798 µM (active).

With `Nc1c(-c2nc(-c3ccccc3Cl)no2)nnn1-c1ccccc1F`, the Potency was 0.4 µM (active).

For the molecule `CC(=O)c1cnc2nc(SCc3ccccc3)nn2c1C`, the Potency is 12.6 µM (active).

With `COc1ccc(OCC(=O)Nc2cc(-c3nc4ccccc4s3)ccc2C)cc1`, the Potency is 4.49 µM (active).

On to `Cc1cccc(-c2nnc(SCC(=O)Nc3ccc(C)c(C)c3)o2)c1`, for which the Potency was 3.18 µM (active).

In the case of `Cc1nnc(SCc2nc(N)nc(Nc3ccccc3)n2)s1`, the Potency is 22.5 µM (active).

`Cc1cc(C)cc(NC(=O)CSc2nnc(-c3ccccc3C)o2)c1`: the Potency is 11.3 µM (active).

As to `COc1cccc(-n2nnc(-c3nc(-c4cccs4)no3)c2N)c1`, the Potency was 0.634 µM (active).

In the case of `CC(C)(C)c1ccc(NC(=O)CSc2nnc(-c3n[nH]c4ccccc34)o2)cc1`, the Potency is 11.3 µM (active).

On to `CS(=O)(=O)n1nc(-c2ccc(Cl)cc2)nc1SCc1ccccc1`, for which the Potency is 10 µM (active).

Turning to `COc1nc(Nc2cccc(C(F)(F)F)c2)nc(OC)n1`, the Potency is 22.5 µM (active).

`COc1ccccc1C(=O)n1nc(-c2ccco2)nc1NCc1ccc(Cl)cc1`: the Potency was 7.98 µM (active).

For the molecule `CC(C)COc1ccc(C(=O)Nc2cc(-c3ccccc3)no2)cc1`, the Potency is 2.25 µM (active).

With `CCS(=O)(=O)n1nc(-c2ccccc2)nc1NCc1ccco1`, the “activity change, negative = inhibition” value was -29.2%.

Turning to `Cc1ccc(-c2nsc(SCC(=O)Nc3ccc4c(c3)OCO4)n2)cc1`, the Potency is 11.3 µM (active).

As to `Cc1c(-c2nc(-c3ccc(C(F)(F)F)cc3)no2)n(C)oc1=O`, the Potency is 0.503 µM (active).

As to `Cc1ccc(CNc2nc3nc(C)c(Cl)c(C)n3n2)cc1`, the Potency is 6.34 µM (active).

Regarding `COc1ccc(C(=O)Nc2nnc(C(C)C)s2)cc1OC`, the Potency is 7.98 µM (active).

As for `COc1ccc(-c2nnc(SCC(=O)Nc3cccc(F)c3)s2)cc1`, the Potency was 8.95 µM (active).

Turning to `NC(=O)c1ccccc1NC(=O)c1ccc(-c2ccc(Br)cc2)o1`, the Potency was 1.13 µM (active).

Regarding `COc1ccccc1NC(=O)C/C(C)=N/NC(=O)c1ccccn1`, the “activity change, negative = inhibition” value is -7.18%.

For `CCCn1c(=O)c2sccc2n2c(CCCC(=O)Nc3ccc(Oc4ccc(Cl)cc4)cc3)nnc12`, the “activity change, negative = inhibition” value is 19.4%.

For the molecule `Cc1ccc(CNc2nc(-c3ccco3)nn2S(C)(=O)=O)cc1`, the Potency was 2.83 µM (active).

On to `Cc1ccc(Nc2ncnc(N)n2)cc1C`, for which the Potency was 10 µM (active).

For `COc1ccc(NC(=O)CSc2nnc(-c3cccs3)o2)cc1`, the Potency was 3.56 µM (active).

On to `Nc1c(-c2nc(-c3cccs3)no2)nnn1-c1cccc(F)c1`, for which the Potency was 0.283 µM (active).
